For 49 compounds, Potency, outcome and activity change, negative = inhibition results are on record in PubChem BioAssay (NCATS).

Results filed as inconclusive are left out. A call without a number means that no potency is given here. Unmarked numbers belong to inactive results. Calls of active or inactive are those of the source. The call rests on the fitted dose curve; in most records, active means well fitted curve in the direction sought with a large enough effect; inconclusive means small, poorly fitted or top-dose-only effect, or another doubt; inactive means no such curve, though single readings can be large; an effect the other way counts as inactive or inconclusive.

In one assay the target is Furin (Homo sapiens) (UniProt P09958). The assay is described as follows: Furin counterscreen qHTS for Zika virus inhibitors (AID 1347149).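 Further: purified recombinant full-length human furin enzyme at 5 nM; fluorescence gain from furin cutting a BOC-RVRR-AMC peptide substrate over 15 min; top concentration of the series differs between compounds; nearly all actives have a fitted effect of over 70% in size.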 In outline: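 Fluorogenic cleavage of BOC-RVRR-AMC (2 microM final, Km ~15 µM) was monitored (ex 340, em 450 nm) at 37C after 15 min RT preincubation of 5 nM furin with compounds in HEPES pH 7.0 buffer with CaCl2 and Triton X-100. Percent inhibition was fitted to a 4-parameter Hill curve.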

The subject of assay [1] is Zika virus NS2B-NS3 protease (unlinked). Description: Optimization of GU AMC qHTS for Zika virus inhibitors: Unlinked NS2B-NS3 protease assay (AID 1347151). Further: series mostly up to about 52 µM; nearly all actives have a fitted effect of over 80% in size. The method, boiled down: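 Noncovalent complex of NS2B hydrophilic domain and NS3 protease domain, 25 nM final, in 10 mM Tris-HCl pH 8.0, 0.01% Tween 20. AMC fluorescence change over 15 min at room temperature was fitted to a 4-parameter Hill equation.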
For orientation: In qHTS, concentration-response curves come from the screen itself.

In assay [2] the test system is Zika virus NS2B-NS3 protease. Description: Primary screen GU AMC qHTS for Zika virus inhibitors (AID 1347154). Further: nearly all actives have a fitted effect of over 70% in size. The method, boiled down:
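Fluorogenic AMC-substrate cleavage by noncovalent NS2B-NS3 protease complex (25 nM, pH 8.0 Tris buffer with Tween 20) followed for 15 minutes at room temperature (~20% conversion). Percent inhibition from ex340/em450 signal change, fitted by 4-parameter Hill equation.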

Assay [3] relates to Zika virus NS2B-NS3 protease (unlinked complex). Description: Primary screen GU Rhodamine qHTS for Zika virus inhibitors: Unlinked NS2B-NS3 protease assay (AID 1347159). Further: nearly all actives have a fitted effect of over 60% in size. In outline: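 Compounds, tested up to 114 microM, were incubated for 15 minutes with 25 nM unlinked NS2B-NS3 protease at pH 8.0. Cleavage of 1.5 microM Rhodamine110 substrate was then followed by fluorescence for 15 minutes.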

In assay [4] the test system is Zika virus NS2B-NS3 protease (linked construct). Description: Primary screen NINDS Rhodamine qHTS for Zika virus inhibitors (AID 1347160). Further: nearly all actives have a fitted effect of over 55% in size. The following applies: outcome: dose series up to 57.1 µM. In outline:
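Percent inhibition, normalized to uninhibited and enzyme-free controls, is fitted to a 4-parameter Hill equation. Fluorescence change comes from a 15-min cleavage of 1.5 microM bis-peptide Rhodamine110 substrate by 25 nM linked NS2B-NS3 at room temperature.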

Assay [5] in a line: Vero cells viability qHTS for Zika virus inhibitors (AID 1347167). The method, boiled down: (§1)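 Compounds were tested in concentration series on cells grown in DMEM containing 4% FBS. After 24 to 48 hours, cellular ATP was measured by luminescence with CellTiter Glo.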
Assay [6] can be described thus: HepG2 cells viability qHTS for Zika virus inhibitors (AID 1347168). In outline: as §1
The nature of assay [7]: Tertiary RLuc qRT-PCR qHTS assay for Zika virus inhibitors (AID 1347169). Further: potency means the concentration at half of the fitted maximal effect; nearly all actives have a fitted effect of over 55% in size. The method, boiled down: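 Vero cells (1,000 per well) plated overnight at 37 degrees C, treated with compound in DMSO, then infected with recombinant ZIKV-RLuc (Cambodian) at MOI 1-2 for 48-72 hrs. Live-cell Renilla luciferase substrate added; luminescence read after 1-1.5 hrs.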
In general terms: Real-time PCR tracks product formation cycle by cycle.

Assay [8] addresses Lysine-specific demethylase 5B (Homo sapiens) (UniProt Q9UGL1). Description: Optimization screen for KDM5B Histone Demethylases FDH coupled qHTS against the LOPAC library (AID 1347166). In outline: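 KDM5BDeltaAP (200nM final) preincubated 10 min with compound, then 12.5uM H3K4Me3, 25uM a-ketoglutarate, ascorbate, Fe(II), NAD+ and FDH added; 50mM HEPES pH 7.5, 0.01% Tween-20. NADH fluorescence (340/450 nm) change over 30 min, room temperature.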

Assay [9] concerns the target N-terminal Xaa-Pro-Lys N-methyltransferase 1 (Homo sapiens) (UniProt Q9BV86). The assay is described as follows: qHTS Assay for Inhibitors of N-terminal methyltransferase 1 (NTMT1): LOPAC validation of the NTMT1 SAHH-coupled ThioGlo3 Assay (AID 1347143).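 Further: SAH from peptide methylation measured as thiol fluorescence via SAHH coupling and ThioGlo3; nearly all actives have a fitted effect of over 70% in size.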 In outline:
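Inhibition of NTMT1 methylation of peptide SPKRIA is followed by converting SAH with SAHH and labelling the released thiol with ThioGlo3. Plates are read at 340/450nm before and 30 min after reagent addition, both at room temperature.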

Chain of Lysine-specific demethylase 5B (Homo sapiens) (Q9UGL1 whole entry, looked up): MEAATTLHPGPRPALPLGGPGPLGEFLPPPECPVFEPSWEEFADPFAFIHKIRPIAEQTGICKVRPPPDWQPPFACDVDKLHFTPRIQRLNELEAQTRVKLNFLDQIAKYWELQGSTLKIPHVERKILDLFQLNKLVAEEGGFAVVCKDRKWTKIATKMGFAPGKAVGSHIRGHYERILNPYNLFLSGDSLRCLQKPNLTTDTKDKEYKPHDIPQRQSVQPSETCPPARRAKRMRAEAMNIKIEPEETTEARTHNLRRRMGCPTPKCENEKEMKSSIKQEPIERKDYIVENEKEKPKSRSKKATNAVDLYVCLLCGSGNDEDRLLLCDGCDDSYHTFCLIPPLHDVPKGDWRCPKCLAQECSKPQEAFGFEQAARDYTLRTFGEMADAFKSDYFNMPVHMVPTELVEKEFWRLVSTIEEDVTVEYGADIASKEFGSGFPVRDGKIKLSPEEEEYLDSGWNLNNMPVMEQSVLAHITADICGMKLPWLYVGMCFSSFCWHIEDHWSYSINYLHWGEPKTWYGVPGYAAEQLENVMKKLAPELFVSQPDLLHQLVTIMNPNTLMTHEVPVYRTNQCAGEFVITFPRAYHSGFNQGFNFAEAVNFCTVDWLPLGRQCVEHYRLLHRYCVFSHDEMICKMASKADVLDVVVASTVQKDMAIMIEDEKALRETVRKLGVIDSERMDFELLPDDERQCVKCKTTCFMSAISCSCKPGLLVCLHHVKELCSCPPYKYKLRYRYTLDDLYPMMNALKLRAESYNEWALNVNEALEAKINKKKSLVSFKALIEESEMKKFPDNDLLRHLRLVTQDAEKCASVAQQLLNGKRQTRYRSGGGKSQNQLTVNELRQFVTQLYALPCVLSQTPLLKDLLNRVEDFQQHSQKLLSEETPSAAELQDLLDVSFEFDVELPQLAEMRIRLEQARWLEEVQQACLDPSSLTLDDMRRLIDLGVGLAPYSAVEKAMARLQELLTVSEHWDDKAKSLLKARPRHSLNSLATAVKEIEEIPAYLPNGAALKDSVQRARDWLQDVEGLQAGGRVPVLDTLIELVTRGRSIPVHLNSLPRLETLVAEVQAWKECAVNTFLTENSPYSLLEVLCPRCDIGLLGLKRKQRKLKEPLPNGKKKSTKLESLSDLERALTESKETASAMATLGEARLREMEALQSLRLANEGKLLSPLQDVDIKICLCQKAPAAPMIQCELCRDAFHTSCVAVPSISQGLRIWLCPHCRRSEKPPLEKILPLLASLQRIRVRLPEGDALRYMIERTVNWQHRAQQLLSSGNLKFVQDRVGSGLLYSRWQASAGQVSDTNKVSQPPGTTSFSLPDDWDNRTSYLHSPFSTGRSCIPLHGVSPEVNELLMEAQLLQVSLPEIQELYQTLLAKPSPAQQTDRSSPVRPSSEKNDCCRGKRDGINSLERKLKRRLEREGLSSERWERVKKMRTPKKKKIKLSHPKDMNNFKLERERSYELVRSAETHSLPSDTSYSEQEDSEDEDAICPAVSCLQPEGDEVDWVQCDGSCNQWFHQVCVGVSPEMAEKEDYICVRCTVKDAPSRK
Chain of N-terminal Xaa-Pro-Lys N-methyltransferase 1 (Homo sapiens) (Q9BV86 whole entry, looked up): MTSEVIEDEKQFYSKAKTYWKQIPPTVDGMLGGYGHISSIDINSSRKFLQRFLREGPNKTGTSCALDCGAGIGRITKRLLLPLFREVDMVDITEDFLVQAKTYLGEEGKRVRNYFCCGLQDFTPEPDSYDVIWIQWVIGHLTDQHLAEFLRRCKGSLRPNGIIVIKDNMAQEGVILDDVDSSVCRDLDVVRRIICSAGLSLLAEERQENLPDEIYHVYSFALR
Chain of Furin (Homo sapiens) (P09958 whole entry, looked up): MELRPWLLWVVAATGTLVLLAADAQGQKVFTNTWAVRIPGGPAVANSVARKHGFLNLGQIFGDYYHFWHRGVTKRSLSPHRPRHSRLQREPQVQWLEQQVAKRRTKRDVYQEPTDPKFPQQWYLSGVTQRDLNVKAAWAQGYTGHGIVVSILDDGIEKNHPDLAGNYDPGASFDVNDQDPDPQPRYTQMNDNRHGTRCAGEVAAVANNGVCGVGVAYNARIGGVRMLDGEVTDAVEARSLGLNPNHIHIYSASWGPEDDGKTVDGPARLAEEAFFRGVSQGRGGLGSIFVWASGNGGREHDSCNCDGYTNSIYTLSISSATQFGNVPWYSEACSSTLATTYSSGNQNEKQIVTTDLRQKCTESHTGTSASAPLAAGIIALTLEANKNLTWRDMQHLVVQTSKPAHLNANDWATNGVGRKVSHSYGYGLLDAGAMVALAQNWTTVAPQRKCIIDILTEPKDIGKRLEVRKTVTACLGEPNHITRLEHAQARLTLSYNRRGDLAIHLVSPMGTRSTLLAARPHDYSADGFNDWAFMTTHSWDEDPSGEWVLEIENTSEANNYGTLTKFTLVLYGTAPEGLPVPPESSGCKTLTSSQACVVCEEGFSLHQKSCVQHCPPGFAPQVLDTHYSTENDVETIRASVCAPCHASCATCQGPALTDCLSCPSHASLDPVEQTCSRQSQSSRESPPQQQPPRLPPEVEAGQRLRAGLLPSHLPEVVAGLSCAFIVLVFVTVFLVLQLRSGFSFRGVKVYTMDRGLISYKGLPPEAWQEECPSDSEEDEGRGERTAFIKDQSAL

Regarding `Nc1ccn([C@@H]2O[C@H](CO)[C@@H](O)C2(F)F)c(=O)n1`, the Potency result (with Furin (Homo sapiens); in [1]; in assay [2]; in assay [5]; in [6]) was “inactive” in each case. Also, the call in assay [3] and in [4] was inactive. In [7], the Potency was 30.2 nM (active).
On to `C[C@@H](CN(C)C)CN1c2ccccc2Sc2ccccc21`, for which the Potency result in assay [2] is “inactive”.
Still for that read-out and setting: for `COc1cccc2c1C(=O)c1c(O)c3c(c(O)c1C2=O)C[C@@](O)(C(C)=O)C[C@@H]3O[C@H]1C[C@H](N)[C@H](O)[C@H](C)O1` the value was “inactive”.
On to `C[C@]12CC[C@@H]3c4ccc(O)cc4CC[C@H]3[C@@H]1CC[C@@H]2O`, for which the Potency result in assay [1] and in assay [2] was “inactive” in each case. Also, the outcome in assay [8] was inactive.
Take `N[C@H](CO)C(=O)O`: the Potency result in assay [9], in assay [1] and in assay [2] was “inactive” throughout. The outcome in assay [8] was inactive.
Take `O=C(O)c1cc2cc(Cc3cccnc3)ccc2o1`: the Potency entry in [9] and in assay [1] was “inactive” each time. For the same compound, the compound was classed as inactive in assay [8].
As to `Cc1c(N(C)CS(=O)(=O)O)c(=O)n(-c2ccccc2)n1C`, the Potency entry in assay [2] is “inactive”.
`CC(C)COC(=O)OCN1C(=O)CN(CCN2CC(=O)N(COC(=O)OCC(C)C)C(=O)C2)CC1=O`: the Potency result in [9] and in [1] was “inactive” in each case. Also, in [8], the call was inactive.
With `Cc1c(C)n(CCN(C)C)c2ccc(C(=O)OCCN(C)C)cc12`, in assay [2], the Potency entry is “inactive”.
Regarding `CCCCOc1ccc(C(=O)CCN2CCCCC2)cc1`, the Potency entry in assay [2] is “inactive”.
Same read-out and setting: next, `CCCC(=O)Nc1ccc(OCC(O)CNC(C)C)c(C(C)=O)c1` (stereo not given): “inactive”; `CC(=O)c1ccc2c(c1)N(CCCN1CCC(CCO)CC1)c1ccccc1S2`: “inactive”.
With `O=S1(=O)c2cccc3cccc(c23)N1CCCN1CCN(c2ccc(F)cc2)CC1`, the Potency entry in [2] was “inactive”.
Take `CCOC(=O)n1ccn(C)c1=S`: in assay [2], the Potency entry was “inactive”.
On to `CCCCN1CCCC1C(=O)Nc1c(C)cc(C)cc1C` (stereo not given), for which the Potency entry in [2] is “inactive”.
As to `COc1cc(N)c(Cl)cc1C(=O)NC1CCN(CCCOc2ccc(F)cc2)CC1OC` (stereo not given), in [2], the Potency entry was “inactive”.
On the same count and under the same terms, next, `CN(C)CCOc1ccccc1Cc1ccccc1`: “inactive”; `NC(=O)c1cc[n+](CC2=C(C(=O)[O-])N3C(=O)[C@@H](NC(=O)Cc4cccs4)[C@H]3SC2)cc1`: “inactive”; `C[C@H](CCC(=O)O)[C@H]1CC[C@H]2[C@@H]3C(=O)C[C@@H]4CC(=O)CC[C@]4(C)[C@H]3CC(=O)[C@]12C`: “inactive”.
As to `COc1cccc(CCc2ccccc2OCC(CN(C)C)OC(=O)CCC(=O)O)c1` (stereo not given), the Potency entry in assay [2] is “inactive”.
For `CC(C)=CCC1C(=O)N(c2ccccc2)N(c2ccccc2)C1=O`, the Potency entry in assay [2] is “inactive”.
In the case of `CCCOC(C(=O)OC1CCN(C)CC1)(c1ccccc1)c1ccccc1`, in assay [2], the Potency result was “inactive”.
Same read-out and setting: next, `O=C1OCCN1/N=C/c1ccc([N+](=O)[O-])o1`: “inactive”; `CCN1CCCC1=O`: “inactive”.
In the case of `COc1cc(C(=S)N2CCOCC2)cc(OC)c1OC`, in assay [2], the Potency result was “inactive”.
`CC(C)(Oc1ccc(Cl)cc1)C(=O)O`: in assay [2], the Potency result was “inactive”.
Still for that read-out and setting: for `CN(C(=O)CN(CCO)CC(=O)N(C)C(C)(C)Cc1ccccc1)C(C)(C)Cc1ccccc1` the value was “inactive”.
`CCn1cc(C(=O)O)c(=O)c2cnc(N3CCCC3)nc21`: in [2], the activity change, negative = inhibition is 1.94% [at 6.83 µM].
Consider `Cc1c(C(C)C)c(=O)n(-c2ccccc2)n1C`, for which the Potency entry in assay [2] is “inactive”.
Regarding `CC(Cc1ccccc1)(NC(=O)CN)c1ccccc1` (stereo not given), in [2], the Potency entry is “inactive”.
Take `NC[C@H]1O[C@H](O[C@H]2[C@H](O[C@@H]3O[C@H](CO)[C@@H](O)[C@H]3O)C(O)[C@H](N)C[C@@H]2N)[C@H](N)[C@@H](O)[C@@H]1O` (stereo not given in full): the activity change, negative = inhibition in assay [2] was -1.02% [at 6.83 µM].
In the case of `CC(=O)OCC(=O)NCCCOc1cccc(CN2CCCCC2)c1`, the Potency result in [2] was “inactive”.
For `CC/C(=C(/CC)c1ccc(O)cc1)c1ccc(O)cc1`, the Potency entry in assay [2] is “inactive”.
Take `Cc1ncc(CSSCc2cnc(C)c(O)c2CO)c(CO)c1O`: in assay [2], the Potency entry is “inactive”.
`COc1ccc(CCN2CCC(Nc3nc4ccccc4n3Cc3ccc(F)cc3)CC2)cc1`: the Potency entry in [2] was “inactive”.
On to `C[C@]12CCC(=O)C=C1[C@@H]1C[C@@H]1[C@H]1[C@@H]3[C@@H]4C[C@@H]4[C@@]4(CCC(=O)O4)[C@@]3(C)CC[C@@H]12`, for which the Potency result in assay [2] is “inactive”.
As for `CCN1CCC[C@H]1CNC(=O)c1c(OC)ccc(Br)c1OC`, the Potency entry in assay [2] is “inactive”.
Consider `CCCCCCCCCCOCC(O)CN` (stereo not given), for which the Potency result in [2] is “inactive”.
Same read-out and setting: for `CCN(CCCc1ccccc1)CCCc1ccccc1` the value was “inactive”; for `CCN(CCCCOC(=O)c1ccc(OC)c(OC)c1)C(C)Cc1ccc(OC)cc1` (stereo not given), “inactive”.
Consider `Cc1cc2c(cc1CC(=O)c1sccc1S(=O)(=O)Nc1onc(C)c1Cl)OCO2`, for which the Potency result in assay [2] was “inactive”.
For `CN1CCCC(CC2c3ccccc3Sc3ccccc32)C1` (stereo not given), the Potency result in assay [2] was “inactive”.
Regarding `COc1ccc(C2C(=O)c3ccccc3C2=O)cc1`, the Potency entry in assay [2] was “inactive”.
Consider `COc1cc(-c2ccc(=O)[nH]n2)ccc1OC(F)F`, for which the Potency entry in [2] was “inactive”.
Turning to `NC(CS)C(=O)O` (stereo not given), the Potency result in assay [2] was “inactive”.
On to `c1ccc(OCc2ccc(CCCN3CCOCC3)cc2)cc1`, for which the Potency result in assay [2] was “inactive”.
For the compound `CN(C)CC/C=C1\c2ccccc2Sc2ccc(Cl)cc21`, the Potency entry in assay [2] was “inactive”.
On to `CCCSS/C(CCO)=C(\C)N(C=O)Cc1cnc(C)nc1N`, for which, in [2], the Potency entry is “inactive”.
Regarding `C=CCc1ccc(O)c(OC)c1`, the Potency entry in assay [2] was “inactive”.
